The values that follow come from ChEMBL document CHEMBL1961873, “Compounds: GSK PKIS; Assays: Nanosyn kinase panel” (2012).

Assay [1] deals with 5'-AMP-activated protein kinase catalytic subunit alpha-2 (Homo sapiens) (UniProt P54646). The note with it: at 1 µM.
The target of assay [2] is T1, NUAK family SNF1-like kinase 1 (Homo sapiens) (UniProt O60285).
T1 sequence (whole entry): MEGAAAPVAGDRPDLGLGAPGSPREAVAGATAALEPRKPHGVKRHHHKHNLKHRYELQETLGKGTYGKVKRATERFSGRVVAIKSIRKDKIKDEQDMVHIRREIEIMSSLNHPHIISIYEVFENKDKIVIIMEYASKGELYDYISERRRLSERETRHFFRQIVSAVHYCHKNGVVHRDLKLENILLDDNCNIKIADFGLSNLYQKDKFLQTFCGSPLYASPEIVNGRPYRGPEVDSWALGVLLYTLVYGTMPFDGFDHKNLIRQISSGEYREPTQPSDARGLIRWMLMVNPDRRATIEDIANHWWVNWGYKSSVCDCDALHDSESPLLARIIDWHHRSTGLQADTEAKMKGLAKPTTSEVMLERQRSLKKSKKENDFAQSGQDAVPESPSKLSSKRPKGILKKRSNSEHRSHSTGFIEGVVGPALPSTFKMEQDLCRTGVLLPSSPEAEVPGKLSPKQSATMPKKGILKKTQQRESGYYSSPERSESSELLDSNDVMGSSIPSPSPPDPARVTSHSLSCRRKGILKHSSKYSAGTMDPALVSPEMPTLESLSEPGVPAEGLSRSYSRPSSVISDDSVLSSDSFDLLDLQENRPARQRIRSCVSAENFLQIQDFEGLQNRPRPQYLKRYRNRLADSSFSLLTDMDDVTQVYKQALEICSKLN
Particulars: at 0.1 µM.

The target in assay [3] is T1, NUAK family SNF1-like kinase 1 (Homo sapiens). The note with it: at 1 µM.
Assay [4] deals with T2, Serine/threonine-protein kinase BRSK1 (Homo sapiens) (UniProt Q8TDC3).
T2 sequence (whole entry): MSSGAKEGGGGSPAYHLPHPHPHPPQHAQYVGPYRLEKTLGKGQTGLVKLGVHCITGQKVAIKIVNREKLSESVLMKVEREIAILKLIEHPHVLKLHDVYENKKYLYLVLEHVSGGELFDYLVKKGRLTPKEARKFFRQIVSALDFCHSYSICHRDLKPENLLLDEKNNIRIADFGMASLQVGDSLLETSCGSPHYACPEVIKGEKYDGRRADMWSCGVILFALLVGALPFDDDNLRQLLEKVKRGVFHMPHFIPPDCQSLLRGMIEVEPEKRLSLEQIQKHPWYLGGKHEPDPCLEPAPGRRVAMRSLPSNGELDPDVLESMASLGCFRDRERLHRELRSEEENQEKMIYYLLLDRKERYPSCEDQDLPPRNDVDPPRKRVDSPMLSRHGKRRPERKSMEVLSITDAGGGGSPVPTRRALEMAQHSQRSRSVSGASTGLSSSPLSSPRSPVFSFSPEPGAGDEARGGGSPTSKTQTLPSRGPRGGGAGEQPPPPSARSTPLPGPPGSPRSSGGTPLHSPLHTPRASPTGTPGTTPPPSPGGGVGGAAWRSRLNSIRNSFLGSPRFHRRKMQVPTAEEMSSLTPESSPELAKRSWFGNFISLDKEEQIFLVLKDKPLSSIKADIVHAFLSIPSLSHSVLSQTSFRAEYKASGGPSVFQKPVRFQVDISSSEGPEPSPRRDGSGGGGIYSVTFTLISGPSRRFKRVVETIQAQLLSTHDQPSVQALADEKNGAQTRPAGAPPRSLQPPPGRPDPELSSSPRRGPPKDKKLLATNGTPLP
The note with it: at 0.1 µM.

For assay [5], the target named is T2, Serine/threonine-protein kinase BRSK1 (Homo sapiens). Particulars: at 1 µM.
Assay [6] addresses T3, Serine/threonine-protein kinase BRSK2 (Homo sapiens) (UniProt Q8IWQ3).
T3 sequence (whole entry): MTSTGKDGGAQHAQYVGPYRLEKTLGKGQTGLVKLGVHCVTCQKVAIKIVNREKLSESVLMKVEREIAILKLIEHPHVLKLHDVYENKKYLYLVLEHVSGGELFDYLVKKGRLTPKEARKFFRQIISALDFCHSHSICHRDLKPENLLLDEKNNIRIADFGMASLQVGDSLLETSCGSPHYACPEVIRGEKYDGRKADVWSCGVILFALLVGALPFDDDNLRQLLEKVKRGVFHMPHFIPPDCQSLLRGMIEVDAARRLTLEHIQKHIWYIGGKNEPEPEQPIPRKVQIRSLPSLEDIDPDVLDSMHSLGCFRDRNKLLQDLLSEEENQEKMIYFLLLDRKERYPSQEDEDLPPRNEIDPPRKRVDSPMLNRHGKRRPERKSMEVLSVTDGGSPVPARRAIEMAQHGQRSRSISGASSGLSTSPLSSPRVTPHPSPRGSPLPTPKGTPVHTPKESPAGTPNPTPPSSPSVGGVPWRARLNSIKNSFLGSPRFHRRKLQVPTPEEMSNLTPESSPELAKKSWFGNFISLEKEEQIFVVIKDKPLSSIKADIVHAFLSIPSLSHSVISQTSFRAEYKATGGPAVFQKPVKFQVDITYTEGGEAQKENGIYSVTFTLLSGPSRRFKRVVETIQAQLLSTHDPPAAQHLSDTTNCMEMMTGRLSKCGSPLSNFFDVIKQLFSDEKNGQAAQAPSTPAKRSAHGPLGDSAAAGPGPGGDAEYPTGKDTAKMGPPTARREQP
Particulars: at 0.1 µM.

The target of assay [7] is T3, Serine/threonine-protein kinase BRSK2 (Homo sapiens). Particulars: at 1 µM.
For assay [8], the target named is Calcium/calmodulin-dependent protein kinase type 1D (Homo sapiens) (UniProt Q8IU85). The note with it: at 0.1 µM.
The target is the same in assay [9]. Particulars: at 1 µM.
The target of assay [10] is Calcium/calmodulin-dependent protein kinase type II subunit alpha (Homo sapiens) (UniProt Q9UQM7). The note with it: at 0.1 µM.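 Also: reported values are averages (mean inhibition of CAMK2A).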
Sequence of Calcium/calmodulin-dependent protein kinase type II subunit alpha (Homo sapiens) (Q9UQM7 whole entry): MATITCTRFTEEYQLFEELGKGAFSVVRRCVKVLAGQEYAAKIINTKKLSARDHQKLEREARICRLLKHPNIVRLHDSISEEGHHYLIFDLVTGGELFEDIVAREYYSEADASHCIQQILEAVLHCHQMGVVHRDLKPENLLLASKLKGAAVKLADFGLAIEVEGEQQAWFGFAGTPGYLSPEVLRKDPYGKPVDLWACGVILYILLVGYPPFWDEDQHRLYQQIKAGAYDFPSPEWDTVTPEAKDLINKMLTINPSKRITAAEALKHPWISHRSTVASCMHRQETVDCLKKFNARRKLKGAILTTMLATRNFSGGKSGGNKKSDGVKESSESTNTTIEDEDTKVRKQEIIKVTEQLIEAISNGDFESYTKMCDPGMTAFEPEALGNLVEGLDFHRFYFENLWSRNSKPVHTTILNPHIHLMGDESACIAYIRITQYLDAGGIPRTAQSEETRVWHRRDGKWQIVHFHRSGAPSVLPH

Sequence of 5'-AMP-activated protein kinase catalytic subunit alpha-2 (Homo sapiens) (P54646 whole entry, looked up): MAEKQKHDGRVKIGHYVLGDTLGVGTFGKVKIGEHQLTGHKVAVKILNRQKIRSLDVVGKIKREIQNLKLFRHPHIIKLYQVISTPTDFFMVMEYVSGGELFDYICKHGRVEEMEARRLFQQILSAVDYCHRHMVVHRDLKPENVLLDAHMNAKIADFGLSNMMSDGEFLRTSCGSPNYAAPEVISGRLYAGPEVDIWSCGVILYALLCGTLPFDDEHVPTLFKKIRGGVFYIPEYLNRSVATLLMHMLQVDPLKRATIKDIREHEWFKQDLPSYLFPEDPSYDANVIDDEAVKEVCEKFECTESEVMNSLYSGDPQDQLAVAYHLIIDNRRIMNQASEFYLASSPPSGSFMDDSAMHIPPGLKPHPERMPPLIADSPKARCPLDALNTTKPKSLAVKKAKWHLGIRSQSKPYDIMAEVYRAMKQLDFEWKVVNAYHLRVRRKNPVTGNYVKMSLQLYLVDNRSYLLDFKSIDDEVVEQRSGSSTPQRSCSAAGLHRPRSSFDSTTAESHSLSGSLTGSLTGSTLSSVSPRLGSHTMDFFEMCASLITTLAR
Sequence of Calcium/calmodulin-dependent protein kinase type 1D (Homo sapiens) (Q8IU85 whole entry, looked up): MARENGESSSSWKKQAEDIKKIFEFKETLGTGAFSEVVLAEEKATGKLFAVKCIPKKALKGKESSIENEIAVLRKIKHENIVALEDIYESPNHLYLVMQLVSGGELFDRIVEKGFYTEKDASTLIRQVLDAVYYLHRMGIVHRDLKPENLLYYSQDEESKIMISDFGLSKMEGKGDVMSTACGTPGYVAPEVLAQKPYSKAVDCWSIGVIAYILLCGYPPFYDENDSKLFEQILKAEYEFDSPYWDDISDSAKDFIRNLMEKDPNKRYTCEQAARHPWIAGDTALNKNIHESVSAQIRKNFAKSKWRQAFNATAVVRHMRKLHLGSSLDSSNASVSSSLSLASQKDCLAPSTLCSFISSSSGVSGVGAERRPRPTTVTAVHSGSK

The term inhibition denotes the change of the read-out against control, counted positive when it falls. Turning to `OCc1ccc(-c2nc(-c3ccccn3)c(-c3ccc4c(c3)OCO4)[nH]2)cc1`, the inhibition in assay [1] amounted to 4.26%; in [2], 3.72%; in assay [3], 5.56%; in assay [4], 2.53%; in [5], 1.5%; in assay [6] it was 2%. Also, the inhibition was 0.59% in assay [7], 0.54% in [8], 0.26% in assay [9] and 4.98% in assay [10].

For `COc1cccc(-n2ncc3c(N/N=C/c4ccc(S(C)(=O)=O)cc4)ncnc32)c1`, the inhibition was 4.43% in assay [1]; 14.7% in assay [2]; 37.4% in [3]; 13.7% in assay [4]; 52.5% in assay [5]; 20.1% in assay [6]. The inhibition in assay [7] was 60.8%; in assay [8], 0.78%; in [9], 0.51%; in assay [10], -0.15%.

`ON=C1CCc2cc(-c3nc(C4CCNCC4)[nH]c3-c3ccncc3)ccc21`: the inhibition is 2.64% in assay [1]; 0.54% in [2]; 1.89% in assay [3]; 1.34% in assay [4]; 0.41% in assay [5]; -0.35% in assay [6]. Further, the inhibition in assay [7] was found to be 1.99%; in [8] it was 0.14%; in assay [9], 11.8%; in assay [10] it was 1.63%.

Regarding `CCn1c(-c2nonc2N)nc2ccc(F)cc21`, the inhibition in [1] came out at 3.56%; in [2], 1.74%; in [3] it was 2.03%; in [4], 0.43%; in assay [5], 1.87%; in [6], 1.78%. The inhibition was 5.06% in assay [7], 0.45% in assay [8], -0.34% in assay [9] and 4.39% in assay [10].

Turning to `N#Cc1cccc(Nc2nccc(-c3cnn4ncccc34)n2)c1`, the inhibition in assay [1] was 12.5%; in assay [2] it was 38.5%; in assay [3], 73.4%; in [4], 0.94%; in assay [5], 7.19%; in assay [6], 2.94%. In addition, the inhibition was 12.1% in assay [7], -0.83% in assay [8], 3.54% in assay [9] and 7.55% in [10].

With `Cc1ccc2c(-c3ccnc(Nc4ccc5c(c4)OCCO5)n3)c(-c3ccc(C(F)(F)F)cc3)nn2n1`, the inhibition is 1.71% in assay [1]; -1.23% in [2]; 1.59% in assay [3]; -0.85% in [4]; 1.31% in [5]; 0.24% in assay [6]. Besides, the inhibition came to 0.79% in [7], 0.52% in [8], 9.99% in assay [9] and 0.68% in [10].

Consider `COc1cc2ncnc(Nc3ccc4c(cnn4Cc4ccccc4)c3)c2cc1OC`, for which the inhibition in [1] was 3.91%; in assay [2] it was -0.12%; in assay [3], 2.05%; in [4] it was 1.23%; in [5] it was 1.11%; in [6], 0.79%. The inhibition in assay [7] was determined as 4.84%; in assay [8], 0.22%; in assay [9] it was 1.49%; in assay [10], 0.08%.

Take `CN1CCN(C(=O)c2ccc(NC(=O)Nc3ccc(N(C)c4ccnc(Nc5ccc(CS(C)(=O)=O)cc5)n4)cc3)cc2)CC1`: the inhibition turned out to be 7.01% in assay [1]; 0.11% in assay [2]; 44.5% in [3]; 0.56% in [4]; 2.28% in [5]; 0.38% in [6]. The inhibition in assay [7] turned out to be 7.68%; in [8] it was 0.6%; in assay [9], 2.18%; in assay [10], 1.63%.

On to `CC(C)c1ccc(Nc2nccc(-c3cnn4ncccc34)n2)cc1`, for which the inhibition in [1] was 4.11%; in assay [2], 12.6%; in [3], 48.9%; in assay [4], -0.04%; in assay [5], 3.13%; in assay [6], 1.33%. Moreover, the inhibition in [7] is 4.11%; in assay [8] it was -0.71%; in assay [9] it was 2.35%; in assay [10] it was 1.42%.

Regarding `CN(c1ccc(NC(=O)Nc2ccc(OC(F)(F)F)cc2)cc1)c1ccnc(Nc2cccc(S(N)(=O)=O)c2)n1`, the inhibition in assay [1] was 2.41%; in [2], -0.52%; in assay [3] it was 10.1%; in assay [4], 1.53%; in [5] it was 5.53%; in assay [6], 1.94%. Moreover, the inhibition in assay [7] was 1.96%; in [8], -0.31%; in assay [9] it was 0.2%; in assay [10], 3.05%.

As for `CCCN1CCCC(c2ccc(Nc3nc(Nc4cc(F)ccc4C(N)=O)c4cc[nH]c4n3)c(OC)c2)C1` (stereo not given), the inhibition was determined as 10.7% in assay [1]; 30.2% in assay [2]; 59.7% in assay [3]; 2.61% in assay [4]; 1.82% in assay [5]; 2.57% in [6]. Besides, the inhibition in assay [7] was determined as 2.9%; in assay [8], 15.8%; in assay [9] it was 61.1%; in [10] it was 11%.

Regarding `Nc1nccc(-c2c(-c3ccc(F)cc3)ncn2CCCN2CCOCC2)n1`, the inhibition in assay [1] is 4.51%; in [2], 3.4%; in assay [3], -1.7%; in [4] it was 0.99%; in [5], -1.18%; in [6] it was 0.6%. In addition, the inhibition in [7] is 1.72%; in assay [8], 0.27%; in assay [9] it was -0.53%; in [10] it was 2.67%.

As to `O=C1Nc2ccc(-c3cccnc3)cc2C1=Cc1cc(Br)c(O)c(Br)c1`, the inhibition was 7.03% in [1]; -0.34% in assay [2]; 4.71% in assay [3]; 2.51% in assay [4]; 4.37% in [5]; 2.22% in assay [6]. Also, the inhibition in [7] was found to be 2.32%; in assay [8] it was 1.08%; in [9], 4.01%; in assay [10], 2.95%.

Turning to `CC(C)c1ccc2c(c1)NC(=O)/C2=N/Nc1ccc(S(N)(=O)=O)cc1`, the inhibition in [1] was 0.27%; in assay [2], 11%; in assay [3], 41.7%; in [4], 0.3%; in assay [5], 1.21%; in assay [6] it was -0.18%. The inhibition in assay [7] was 7.2%; in assay [8], -0.63%; in assay [9] it was 1.05%; in assay [10], -0.9%.

Turning to `[O-][S+]1CCN(Cc2ccc(-c3ccc4ncnc(Nc5ccc(OCc6ccccc6)c(Cl)c5)c4c3)o2)CC1`, the inhibition in [1] is 1.22%; in assay [2], -2.45%; in assay [3], -2.99%; in [4], 0.95%; in assay [5], 0.18%; in [6], 1.49%. For the same molecule, the inhibition in assay [7] is 2.79%; in [8], -0.14%; in assay [9], 0.11%; in assay [10], -0.84%.

In the case of `CCS(=O)(=O)c1ccc(OC)c(Nc2ncc(-c3cccc(OC)c3)o2)c1`, the inhibition in assay [1] is 4.19%; in [2], 2.41%; in assay [3], 13.4%; in [4] it was 1.53%; in [5], -0.15%; in assay [6], 0.33%. The inhibition was determined as 0.66% in assay [7], 0.03% in assay [8], 1.97% in assay [9] and 2.7% in assay [10].
